Test results from PubChem BioAssay (NCATS).
Inconclusive results are not listed. Active and inactive are the calls of the source. Unless noted, the call rests on the fitted dose curve; in most records, active means well fitted curve in the direction sought with a large enough effect; inconclusive means small, poorly fitted or top-dose-only effect, or another doubt; inactive means no such curve, though single readings can be large; an effect the other way counts as inactive or inconclusive.

Tests used:
[1] = Cell Viability - LYMP2-001 (AID 921);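 further: series mostly up to about 92 µM; cells exposed to compound for 24 h at 37 °C; nearly all actives have a fitted effect of over 70% in size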
Procedure, shortened: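 Steps: seed 2500 lymphoblastoid cells/well; 5 hr, 37 C; add compound; 24 hr, 37 C; CellTiter-Glo reagent, 30 min room temperature; read luminescence. Concentration-response modeled by Hill equation for AC50.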

[2] = MultiTox-Fluor Cytotoxicity Assay - LYMP1-001 - Dead Cells (AID 946)
Procedure, shortened: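 LYMP1-001 lymphoblastoid cells (2500/well) treated 16 h at 37 C. Dead-cell protease cleavage of bis-AAF-R110 read at Ex/Em 485/520. Normalized to DMSO and 15 uM tetraoctylammonium bromide; AC50 from Hill fits.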

[3] = MultiTox-Fluor Cytotoxicity Assay - LYMP1-001 - Live Cells (AID 947)
[4] = Cell Viability - LYMP1-002 - Assay at 16 hr (AID 948)
Procedure, shortened: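 Seed 2500 LYMP1-002 cells per well in complete medium and hold 5 hr at 37 C. Add compound across a concentration series and incubate 16 hr at 37 C. Add CellTiter-Glo, wait 30 min at room temperature, read luminescence.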

[5] = MultiTox-Fluor Cytotoxicity Assay - LYMP1-002 - Live Cells (AID 955)
Procedure, shortened: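 LYMP1-002 lymphoblastoid cells; 2500 cells/well; 16 hr compound exposure, 37 C; MultiTox-Fluor reagent 60 min RT; live-cell fluorescence Ex/Em=405/510; qHTS concentration-response, Hill-equation AC50; tetraoctylammonium bromide positive control.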

[6] = MultiTox-Fluor Cytotoxicity Assay - LYMP1-003 - Dead Cells (AID 961); further: nearly all actives have a fitted effect of over 70% in size
Procedure, shortened: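 LYMP1-003 human lymphoblastoid cells (2500/well) exposed to compound 16 h at 37 C in complete medium; dead-cell protease read with bis-AAF-R110 fluorescence (Ex/Em 485/520) after 60 min at room temperature. Normalized to DMSO and 15 uM tetraoctylammonium bromide; AC50 from Hill fit.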

[7] = MultiTox-Fluor Cytotoxicity Assay - LYMP1-003 - Live Cells (AID 962);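 further: cytotoxic hits lower the live-cell protease signal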
Procedure, shortened: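 Readout: live-cell fluorescence (Ex/Em=405/510) from GF-AFC cleavage after 60 min MultiTox-Fluor reagent at room temperature. Lymphoblastoid LYMP1-003 cells, 16 hr compound treatment, 37 C. Concentration-response fitted to standard Hill equation for AC50.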

[8] = Cell Viability - LYMP1-003 - Assay at 24 hr (AID 963)
Procedure, shortened: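 CellTiter-Glo luminescence (intracellular ATP) read after 24 hr, 37 C compound exposure of 2500 LYMP1-003 human lymphoblastoid cells/well in complete medium; qHTS concentration series; AC50 via standard Hill equation.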

[9] = Cell Viability - LYMP1-003 - Assay at 40 hr (AID 964); further: series mostly up to about 92 µM; nearly all actives have a fitted effect of over 60% in size
Procedure, shortened: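 LYMP1-003 lymphoblastoid cells, 2500/well; 5 hr preincubation, 40 hr compound exposure, 37 C; CellTiter-Glo 30 min RT; luminescence; Hill-fit AC50. Positive control tetraoctylammonium bromide.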

[10] = Cell Viability - LYMP2-003 (AID 965);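 further: cells exposed to compounds for 24 h before reading; nearly all actives have a fitted effect of over 50% in size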
Procedure, shortened: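 Seed 2500 lymphoblastoid cells/well; incubate 5 hr, 37 C; add compounds; incubate 24 hr, 37 C; add CellTiter-Glo, 30 min RT; read luminescence. AC50 from Hill fit.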

[11] = Cell Viability - LYMP2-004 (AID 966); further: nearly all actives have a fitted effect of over 65% in size
Procedure, shortened: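 Luminescent ATP read-out (CellTiter-Glo, 30 min RT) after 24 hr compound exposure at 37 C; 2500 lymphoblastoid cells/well, complete medium. Decrease in ATP = cytotoxicity; AC50 from standard Hill model.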

[12] = Cell Viability - LYMP2-005 (AID 967);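 further: series mostly up to about 92 µM; cells exposed to compound for 24 h at 37 °C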
Procedure, shortened: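 Acute cytotoxicity is scored as a concentration-dependent drop in intracellular ATP in human lymphoblastoid LYMP2-005 cells after 24 h compound treatment. ATP is quantified by luciferase luminescence, and AC50 is derived by Hill-equation modelling.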

[13] = Cell Viability - LYMP2-009 (AID 968);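 further: series mostly up to about 92 µM; cells exposed to compound for 24 h at 37 °C; nearly all actives have a fitted effect of over 55% in size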
[14] = Cell Viability - LYMP2-011 (AID 969);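 further: cells exposed to compound for 24 hours; nearly all actives have a fitted effect of over 60% in size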
Procedure, shortened: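 Luminescent ATP read-out (CellTiter-Glo, 30 min RT) after 24 hr compound exposure at 37 C in human lymphoblastoid cells, 2500 cells/well. Decreasing ATP indicates cytotoxicity; AC50 from standard Hill fit.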

[15] = Cell Viability - LYMP2-013 (AID 970);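 further: series mostly up to about 92 µM; cells exposed to compound for 24 h at 37 °C; nearly all actives have a fitted effect of over 55% in size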
Procedure, shortened: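 CellTiter-Glo luminescence (cellular ATP) read after 30 min at RT. Cells: human lymphoblastoid line, 2500/well, 24 hr compound exposure at 37 C. Tetraoctylammonium bromide positive control; AC50 via standard Hill fit of qHTS titrations.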

[16] = Cell Viability - LYMP2-015 (AID 971); further: nearly all actives have a fitted effect of over 55% in size
Procedure, shortened: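 qHTS cytotoxicity: 2500 cells/well, 5 hr 37 C, compound 24 hr 37 C, CellTiter-Glo 30 min RT, luminescence. Loss of ATP = toxicity; AC50 via standard Hill fit.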

[17] = Cell Viability - LYMP2-017 (AID 972);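 further: series mostly up to about 92 µM; cells exposed to compound for 24 hours at 37 °C; nearly all actives have a fitted effect of over 55% in size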
Procedure, shortened: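 Luminescent ATP read-out (CellTiter-Glo, 30 min RT) reports viable cell number. Cells: human lymphoblastoid line, 2500 per well, 5 hr preincubation, 24 hr compound exposure at 37 C. AC50 is derived from qHTS concentration-response data using the standard Hill model.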

[18] = Cell Viability - LYMP2-019 (AID 973)
Procedure, shortened: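 qHTS, 1536-well; 2500 cells/well; 5 hr pre-incubation, 24 hr compound exposure, 37 C; CellTiter-Glo added, 30 min RT; luminescence read; AC50 via standard Hill equation.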

[19] = Cell Viability - LYMP2-023 (AID 975)
Procedure, shortened: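 CellTiter-Glo luminescence after 30 min at room temperature; decrease in intracellular ATP reflects toxicity. Cells: human lymphoblastoid line, 2500/well, 24 hr compound exposure at 37 C. AC50 fitted to standard Hill equation from concentration-response.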

[20] = qHTS assay for small molecule antagonists of the retinoid-related orphan receptor gamma (ROR-gamma) signaling pathway - cell viability counter screen (AID 720652; active means well fitted curve in the direction sought with a large enough effect in the repeat runs; an effect the other way counts as inactive or inconclusive;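 further: CHO reporter cells with doxycycline-induced ROR-gamma expression; series mostly up to about 92 µM; compound exposure lasted 16 hr before ATP read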)
Procedure, shortened: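 CHO RORE-LUC/TET-ROR line, 1,000 cells/well, 37 C 5% CO2 5 hr; cpd or DMSO + doxycycline induction, 16 hr. CellTiter-Glo, 30 min RT, luminescence = ATP content.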

Measured: Potency

CC12CCC(CC1=O)C2(C)C (stereo not given)
inactive: all assays above
